# Experimental data taken from ChEMBL document CHEMBL3988442, “University of Dundee, Small-Polar-MMV Screening Library” (2021).
# About 13,000 (27%) of roughly 48,000 compounds showed an effect of 50% or more. The list shows a part of the results.
# Test system: Wolbachia pipientis
# Test: Anti-Wolbachia Cell-Based Screen
# Type: functional
# Set-up: scale not given: in the data most compounds retested in dose-response had high values
# Details: 5 µM
row,Compound,Percent Effect [%]
1,Nc1ccnc(N2CCC(Cc3ccccc3Cl)(C(=O)O)CC2)n1,5.255
2,Cc1cc(C[C@@H]2COC[C@H]2NCc2ccccc2C(F)(F)F)on1.O=C(O)CC(O)(CC(=O)O)C(=O)O,-4.697
3,Cc1nn(C)c(C)c1CC(=O)N1CCC(N(C)c2cccnn2)CC1,-21.95
4,CN1CC(c2ccccc2)C2(CCN(C(=O)c3cccn3C)CC2)C1=O (stereo unspecified),-2.229
5,CC(C)N(CCNC(=O)c1n[nH]c2ccccc12)C(C)C,25.98
6,Cn1ncc2c(NC3CCCN(C(=O)C4CC4)C3)nc(C(C)(C)C)nc21 (stereo unspecified),108.6
7,COCC(=O)N[C@H](C)c1c(-c2ccc(Cl)cc2)noc1C(=O)O,-3.12
8,Cc1noc(C)c1-c1cncc(CC2CCN(C(=O)c3cc[nH]n3)C2)n1 (stereo unspecified),110.9
9,Cc1cc(C2CCCN(C(=O)c3c(C)nn4cccnc34)C2)n[nH]1 (stereo unspecified),-1.385
10,CC(C)(C)C(=O)NCCC(=O)NC(C)(C)c1ccc2c(c1)OCCO2,1.419
11,CCCS(=O)(=O)N1CCC2(CC1)CN(CC1CCOC1)c1ccccc12.O=C(O)C(F)(F)F (stereo unspecified),105.4
12,COCCN1CCC(CNC(=O)C2(c3ccccc3)CCC2)C1 (stereo unspecified),100.1
13,COCCCN(C)c1ncccc1I,0.1394
14,Cc1noc(C(C)C)c1C(=O)NCCCN1CCNCC1.Cl,114.5
15,O=C(NCCCOC1CCCCC1)C1NCCc2[nH]cnc21 (stereo unspecified),-2.739
16,COCC(O)CN1CCC(NC(=O)c2cccc(C)c2)CC1 (stereo unspecified),-8.408
17,CC(NCCCn1cccn1)c1ccc(N2CCCS2(=O)=O)cc1 (stereo unspecified),-2.983
18,Cc1ccccc1CS(=O)(=O)c1nnc(C(C)NC(=O)OC(C)(C)C)o1 (stereo unspecified),85.24
19,CCn1cnnc1CNC(=O)N1CCCCCC1,138.5

row,Compound,Percent Effect [%]
1,COc1cccc2[nH]cc(CCNC(=O)N3CCOCC3C3CC3)c12 (stereo unspecified),-14.93
2,O=C(O)c1ccc2c(c1)C1(CCCCC1)CN2C(=O)c1cccs1,-9.46
3,Clc1ccc(OCCNC2(c3ccc(Br)cc3)CCOCC2)cc1,18.48
4,COc1ccccc1C(=O)Nc1cc(CC(C)C)nn1C,100.2
5,O=C(NCC1CCCO1)c1csc(Cc2ccccc2)n1 (stereo unspecified),-0.1841
6,CCN(Cc1ccc2c(c1)OCO2)C(=O)c1ccc(C)[nH]c1=O,-8.548
7,COc1ccc(N2CCCC3(C2)CN(c2nncs2)CCO3)cc1 (stereo unspecified),-4.383
8,CCNc1cc2c(nn1)CCN(C(=O)c1cc3nc(C)ccc3o1)C2,0.3764
9,Cc1ncc(C(=O)NCCOc2ccccc2F)c(C)n1,-10.65
10,CCC(CC)C(=O)NS(=O)(=O)c1ccc(C#N)cc1C(F)(F)F,103.7
11,CN(C)C(=O)C1CN(c2ccncn2)CCN(C2CCOCC2)C1 (stereo unspecified),126.1
12,Cl.O=C(Nc1cccc(CNCc2csc(Br)c2)c1)C1CC1,8.664
13,Cc1nnc(NC(=O)NC(C)Cn2cccn2)s1 (stereo unspecified),98.41
14,Cc1cccc2c1nc1n2[C@@H](CNC(=O)c2ccncc2)COC1,-9.503
15,Cc1csc(Nc2cc(C3CN(c4ccncn4)C3)nc(C)n2)n1,120.5
16,C1CN(CCN2CCOCC2)CCN1,96.42
17,Cc1ccc(C(=O)N2CC(=O)N(Cc3ccco3)CC(O)C2)cc1 (stereo unspecified),118.6
18,Cn1cccc1C(=O)NCc1cn2c(n1)CN(Cc1ccccn1)CC2.O=C(O)C(F)(F)F.O=C(O)C(F)(F)F,-5.455
19,Cc1nn(C)c(C)c1CN(C(=O)c1cnc(O)cn1)C(C)C,-5.966

row,Compound,Percent Effect [%]
1,COc1ccccc1OCCCc1cccc(C#N)n1,-3.599
2,COc1cc(C)nc(N2CCN(C(=O)COCC(F)(F)F)CC2)n1,-18.67
3,O=S(=O)(Nc1ccc(Oc2ccc3c(c2)OCO3)cc1)N1CCCCC1,108.9
4,Cc1cccc(NC(=O)N2CCN(Cc3nnc(C(C)C)o3)CC2)c1,-19.75
5,CCS(=O)(=O)N1CCC(c2nnc(CN3CCOCC3)n2C)CC1,4.44
6,O=C(Nc1cnccn1)[C@H]1C[C@H]2OCC[C@H]2N(c2ncc(F)cn2)C1,2.565
7,COc1ccc(OCCCN2CCOC(Cn3cccn3)C2)cc1 (stereo unspecified),1.876
8,COCC(=O)N1CCCC(COc2ccccc2C)C1 (stereo unspecified),-17.48
9,CNC(=O)CC1CC2(CCN(Cc3nccs3)CC2)c2ccccc21.O=C(O)C(F)(F)F (stereo unspecified),-2.085
10,CCC[C@@H]1CN(Cc2nnc(-c3cccnc3)o2)C[C@H]1NC(C)=O,-9.676
11,CC(C)(C)c1ncc(C(=O)NCCNC(=O)c2ccco2)s1,107.2
12,CC1CCN(c2nccn3c(=O)[nH]nc23)CC1,109.7
13,CN(Cc1ccoc1)C(=O)C1CC(=O)N(Cc2ccncc2)C1 (stereo unspecified),3.123
14,O=C(C1CCOCC1)N1CC[C@@](O)(c2ccccc2)[C@H]2CCCC[C@@H]21,1.669
15,CN(Cc1n[nH]c(=O)n1Cc1cccs1)S(C)(=O)=O,2.826
16,COc1ccc(-n2ccc(CNCc3cccc(OC)c3)n2)cc1,-0.2636
17,O=C(NC[C@H]1OC[C@@H](NC2CCC2)[C@@H]1O)Nc1ccccc1,27.93
18,O=C(c1ccsc1)N1CCc2onc(CN3CCOCC3)c2C1,-3.104
